# Reference: PubChem BioAssay
# Activity calls are given as the source filed them.
# Columns and labels:
# [1] = target: Albumin (Bos taurus) (UniProt P02769); experiment: bovine serum albumin binders on microarray, profiling panel, artefact control for SMM control protein annotation, biochemical, small-molecule microarray, Alexa647 label, 635/667 nm fluorescence (AID 1118); conditions: BSA-A647 binding, fluorescence 635 nm, higher = more signal;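 also: score merges 667 nm emission intensity and signal-to-noise per printed compound spot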
# [2] = small-molecule microarray binders of probe aXIP, primary screen, biochemical, NeuroSMM set, 635/667 nm fluorescence (AID 1119); conditions: higher = more signal, called active from +8 up or from −8 down;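 also: probe is the protein aXip251-270 applied at 1 µg/mL to compound-printed slides; binding of probe to printed compounds measured as 667 nm fluorescence plus signal to noise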
# [3] = small-molecule binders of probe aNOTCH3, primary screen, biochemical, small-molecule microarray, 635/667 nm fluorescence (AID 1120); conditions: higher = more signal;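 also: probe is a biotin-tagged antibody raised against NOTCH3 rather than NOTCH3 protein; score merges spot fluorescence near 667 nm with spot signal to noise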
# [4] = small-molecule binders of probe aNOTCH2, primary screen, biochemical, small-molecule microarray, 635/667 nm fluorescence (AID 1121); conditions: higher = more signal;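 also: score merges feature fluorescence read at 667 nm with its signal to noise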
# [5] = target: Carbonic anhydrase 2 (Homo sapiens) (UniProt P00918); experiment: CAII small-molecule binders, profiling panel, biochemical, small-molecule microarray, Alexa647-labelled CAII (AID 1122); conditions: CAII-A647 binding fluorescence, higher = more signal
# [6] = COS7 lysate on small-molecule microarray, probe aHis, 635 nm (AID 1123); conditions: COS7 cell lysate, fluorescence, higher = more signal;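 also: z-score combines 667nm fluorescence intensity with signal-to-noise per printed compound spot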
# [7] = compound binding in COS7 lysate, probe aLAP1, primary screen, cell lysate, small-molecule microarray (AID 1124); conditions: probe aLAP1, fluorescence, higher = more signal;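 also: lysate comes from COS7 cells expressing LAP1 and is applied at 0.3 µg/mL; score merges spot fluorescence near 667 nm with signal-to-noise over triplicate slides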
# [8] = test system: Sam68 (KHDRBS1); experiment: Sam68 small-molecule binders, primary screen, biochemical, small-molecule microarray, 635 nm fluorescence (AID 1125); conditions: small-molecule microarray binding, higher = more signal;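 also: score merges 667 nm channel intensity with signal to noise over triplicate slides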
# [9] = test system: Chordin-like protein 2 (CHRDL2); experiment: CHRDL2 small-molecule binders, primary screen, biochemical, small-molecule microarray, 635 nm fluorescence (AID 1126); conditions: small-molecule microarray binding, fluorescence 635 nm; higher = more signal;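 also: printed compound slides probed with Chrdl2 protein at 4 µg/mL for 1 h at 4 C; score merges 667 nm emission intensity with signal to noise over three replicate slides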
# [10] = target: Concanavalin-A (Canavalia ensiformis) (UniProt P02866); experiment: ConA small-molecule binders, primary screen, artefact control for SMM control protein annotation, biochemical, small-molecule microarray, Alexa647 label, 635 nm (AID 1127); conditions: ConA-A647 binding fluorescence, higher = more signal;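 also: z combines 667 nm emission intensity with signal-to-noise across three replicate slides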
# Chain of Concanavalin-A (Canavalia ensiformis) (P02866 whole entry, looked up): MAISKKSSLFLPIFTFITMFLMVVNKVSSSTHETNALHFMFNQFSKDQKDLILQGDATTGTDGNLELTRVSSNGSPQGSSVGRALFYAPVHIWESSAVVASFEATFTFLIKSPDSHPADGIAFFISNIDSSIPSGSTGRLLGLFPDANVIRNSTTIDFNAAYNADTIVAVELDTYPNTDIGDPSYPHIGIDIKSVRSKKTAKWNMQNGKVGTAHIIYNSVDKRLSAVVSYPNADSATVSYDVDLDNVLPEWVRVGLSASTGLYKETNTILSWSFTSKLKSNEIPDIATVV
# Chain of Albumin (Bos taurus) (P02769 whole entry, looked up): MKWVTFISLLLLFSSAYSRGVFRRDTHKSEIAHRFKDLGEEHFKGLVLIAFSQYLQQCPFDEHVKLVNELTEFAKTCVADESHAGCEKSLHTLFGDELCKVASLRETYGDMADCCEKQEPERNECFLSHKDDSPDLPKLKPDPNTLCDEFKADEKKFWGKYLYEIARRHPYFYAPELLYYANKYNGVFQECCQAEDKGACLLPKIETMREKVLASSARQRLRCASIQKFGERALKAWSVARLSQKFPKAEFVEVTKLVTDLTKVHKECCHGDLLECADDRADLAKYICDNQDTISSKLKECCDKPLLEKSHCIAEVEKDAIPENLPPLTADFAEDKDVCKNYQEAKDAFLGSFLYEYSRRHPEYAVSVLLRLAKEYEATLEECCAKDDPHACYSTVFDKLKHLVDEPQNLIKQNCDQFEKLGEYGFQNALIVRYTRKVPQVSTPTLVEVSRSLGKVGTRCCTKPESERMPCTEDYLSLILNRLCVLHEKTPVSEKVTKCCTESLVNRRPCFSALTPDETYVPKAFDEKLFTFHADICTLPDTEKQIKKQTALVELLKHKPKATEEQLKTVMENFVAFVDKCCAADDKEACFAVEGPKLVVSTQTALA
SMILES,composite z-score [1],composite Z-score [2],composite z-score [3],composite z-score [4],composite z-score [5],composite z-score [6],composite z-score [7],composite z-score [8],composite z-score [9],composite z-score [10]
CC(C)(C)OC(=O)CC[C@]1(C(=O)NCCN2CCOCC2)COC(c2ccc(OCCCO)cc2)=N1,0.735,0.347 (inactive),0.199,-0.0995,0.719,2.48,0.737,1.28,-0.634,0.919
CC(C)N1CC=CC23O[C@@H]4C=CCOC(=O)[C@@H]4[C@H]2C(=O)N(CCCCCO)[C@@H]3C1=O (stereo not given in full),1.02,-0.194 (inactive),-0.12,-0.153,0.733,1.64,0.915,-0.135,-0.574,0.823
CN(C)CCCCNC(=O)[C@@H]1C[C@@H]2C(=O)N[C@@H](CCCCN)C(=O)N2[C@@H]1c1ccc(O)cc1,-0.153,0.237 (inactive),-0.0613,-0.0241,-0.0397,1.7,0.0496,0.239,0.965,1.19
CC(C)[Si](C#C[Si](C(C)C)(C(C)C)C(C)C)(O[C@H](C)c1cn(Cc2ccccc2)nn1)C(C)C,0.551,-0.539 (inactive),0.379,-0.0956,0.48,0.664,0.177,1.03,0.289,0.598
C#CCNCc1ccccc1,-0.172,0.204 (inactive),-0.201,-0.117,-0.0848,-0.0833,0.149,0.44,0.128,0.159
COC(=O)[C@@]1(Cc2ccccc2)[C@H]2c3cc(C(=O)N(C)C)n(CCc4c[nH]c5ccc(O)cc45)c3C[C@H]2CN1C(=O)c1ccccc1,1.01,0.492 (inactive),0.238,0.153,0.858,2.15,1.29,0.878,-0.676,0.0221
C=CCN(Cc1ccccc1)C(=O)C(c1cccs1)N(C(=O)/C=C\C(=O)O)c1ccc(CCOCCO)cc1 (stereo not given),0.955,0.0165 (inactive),-0.416,-0.135,0.864,-0.691,-0.679,-1.33,-2.25,-0.931
CN1CCC(CCCO)=CC1c1cccs1 (stereo not given),-0.552,0.639 (inactive),-0.0048,-0.148,0.74,-0.743,-0.476,-0.203,-0.154,-0.384
